Holding throughout (assay): DAPPL (digital affinity profiling via proximity ligation, sequencing); 10 mM Tris-HCl pH 7.5, 50 mM NaCl, 1 mM DTT, 4% glycerol, room temperature, 30 min; GST-TFs on glutathione beads, 16-mer random dsDNA library, 0.1% formaldehyde crosslink after washing; high values mean tight binding
One test concerns the target T1, FEV (Homo sapiens, UniProt Q99581 1-238).
T1 sequence: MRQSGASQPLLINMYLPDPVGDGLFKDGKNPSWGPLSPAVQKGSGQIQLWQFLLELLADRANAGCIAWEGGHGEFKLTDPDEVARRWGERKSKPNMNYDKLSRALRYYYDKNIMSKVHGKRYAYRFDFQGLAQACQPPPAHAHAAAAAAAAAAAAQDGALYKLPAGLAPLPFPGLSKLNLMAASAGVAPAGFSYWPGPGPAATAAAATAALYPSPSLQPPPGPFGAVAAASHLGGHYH
The note with it: protein: recombinant; tags: N-terminal GST; dsDNA, one strand shown. The essentials: (§1)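 Binding signal is each hexamer's read frequency for a factor divided by its frequency in the tag-only sample. The factors were GST-fused human transcription factors from yeast, captured on glutathione beads, DNA-barcoded and pooled with that sample. Pools were incubated with 200 nmole of a random double-stranded 16-mer DNA library in Tris/NaCl/DTT/glycerol buffer at room temperature for 30 min, then washed, crosslinked with 0.1% formaldehyde, proximity-ligated with BsaI/T4 ligase (1 h, 37 °C), PCR-amplified and sequenced on an Illumina NextSeq500.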

For a further test, the target named is ETV5 (Homo sapiens, UniProt P41161 1-510). Conditions: protein: recombinant; tags: N-terminal GST; dsDNA, one strand shown. Summed up:
as §1

Another test deals with HSF1 (Homo sapiens, UniProt Q00613 1-529). The note with it: protein: recombinant; tags: N-terminal GST; chain copies: 3; dsDNA, one strand shown. The essentials: as §1
Chain of HSF1 (Q00613 whole entry): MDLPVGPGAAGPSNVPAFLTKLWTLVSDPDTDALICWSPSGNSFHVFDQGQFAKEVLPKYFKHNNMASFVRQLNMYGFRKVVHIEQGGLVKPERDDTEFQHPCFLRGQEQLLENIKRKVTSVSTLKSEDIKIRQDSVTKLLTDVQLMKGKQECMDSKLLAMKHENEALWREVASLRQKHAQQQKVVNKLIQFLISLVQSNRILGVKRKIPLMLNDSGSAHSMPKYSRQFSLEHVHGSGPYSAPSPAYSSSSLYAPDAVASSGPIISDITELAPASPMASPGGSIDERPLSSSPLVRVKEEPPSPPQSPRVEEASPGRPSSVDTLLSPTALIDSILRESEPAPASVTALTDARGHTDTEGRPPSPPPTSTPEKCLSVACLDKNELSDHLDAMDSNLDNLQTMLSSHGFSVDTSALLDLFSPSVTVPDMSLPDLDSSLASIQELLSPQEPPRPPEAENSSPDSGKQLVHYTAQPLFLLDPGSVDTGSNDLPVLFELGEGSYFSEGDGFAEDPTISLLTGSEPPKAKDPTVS
The target in the next test is T2, SPIC (Homo sapiens, UniProt Q8N5J4 1-248).
T2 sequence: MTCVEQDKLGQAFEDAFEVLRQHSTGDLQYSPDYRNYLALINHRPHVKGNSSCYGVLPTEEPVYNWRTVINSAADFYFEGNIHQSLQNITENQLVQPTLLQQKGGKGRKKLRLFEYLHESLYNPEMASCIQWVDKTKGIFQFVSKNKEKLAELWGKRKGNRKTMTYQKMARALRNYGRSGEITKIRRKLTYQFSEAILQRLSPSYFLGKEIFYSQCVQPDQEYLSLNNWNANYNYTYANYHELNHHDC
Conditions: protein: recombinant; tags: N-terminal GST; dsDNA, one strand shown. The essentials:
as §1

The next test addresses ELF4 (Homo sapiens, UniProt Q99607 1-663). The note with it: protein: recombinant; tags: N-terminal GST; dsDNA, one strand shown. Summed up: as §1
A further test has as its target T3, ELK4 (Homo sapiens, UniProt P28324-2 1-405).
T3 sequence: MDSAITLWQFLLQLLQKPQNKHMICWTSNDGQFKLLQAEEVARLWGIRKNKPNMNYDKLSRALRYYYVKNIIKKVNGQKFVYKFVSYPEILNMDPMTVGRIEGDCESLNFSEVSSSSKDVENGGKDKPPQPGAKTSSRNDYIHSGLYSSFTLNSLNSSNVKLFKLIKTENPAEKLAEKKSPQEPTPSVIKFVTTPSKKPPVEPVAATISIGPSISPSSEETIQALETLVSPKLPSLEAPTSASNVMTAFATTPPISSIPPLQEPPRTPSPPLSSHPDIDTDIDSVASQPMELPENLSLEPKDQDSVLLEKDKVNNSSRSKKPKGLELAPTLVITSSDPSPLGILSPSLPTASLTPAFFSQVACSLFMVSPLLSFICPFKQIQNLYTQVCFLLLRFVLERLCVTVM
Conditions: protein: recombinant; tags: N-terminal GST; dsDNA, one strand shown. The essentials: as §1

The next test addresses T4, ETV2 (Homo sapiens, UniProt O00321 1-342).
T4 sequence: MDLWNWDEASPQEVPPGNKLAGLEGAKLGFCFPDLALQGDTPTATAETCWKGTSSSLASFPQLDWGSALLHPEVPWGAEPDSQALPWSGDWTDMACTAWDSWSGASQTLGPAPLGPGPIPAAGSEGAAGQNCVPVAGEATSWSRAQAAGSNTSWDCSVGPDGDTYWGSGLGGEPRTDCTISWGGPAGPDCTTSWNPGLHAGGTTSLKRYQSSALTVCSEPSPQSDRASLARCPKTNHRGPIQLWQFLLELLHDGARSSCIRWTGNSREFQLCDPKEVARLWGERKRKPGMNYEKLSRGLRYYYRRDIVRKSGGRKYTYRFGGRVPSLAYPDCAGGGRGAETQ
Conditions: protein: recombinant; tags: N-terminal GST; dsDNA, one strand shown. Summed up: as §1

A further test deals with T5, ELF3 (Homo sapiens, UniProt P78545 1-371).
T5 sequence: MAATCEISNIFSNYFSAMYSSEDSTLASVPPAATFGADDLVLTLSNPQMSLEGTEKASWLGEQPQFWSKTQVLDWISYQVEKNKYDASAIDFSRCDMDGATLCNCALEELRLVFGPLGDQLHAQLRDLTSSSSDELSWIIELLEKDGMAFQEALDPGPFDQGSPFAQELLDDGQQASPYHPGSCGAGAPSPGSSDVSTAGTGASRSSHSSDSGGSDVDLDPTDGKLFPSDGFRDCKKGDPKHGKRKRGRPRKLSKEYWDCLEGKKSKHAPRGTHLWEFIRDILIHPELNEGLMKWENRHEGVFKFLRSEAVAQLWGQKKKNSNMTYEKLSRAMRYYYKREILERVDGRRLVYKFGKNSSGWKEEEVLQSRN
Conditions: protein: recombinant; tags: N-terminal GST; dsDNA, one strand shown. The essentials: as §1

The target of a further test is CRX (Homo sapiens, UniProt O43186 1-299). Conditions: protein: recombinant; tags: N-terminal GST; dsDNA, one strand shown. The essentials:
as §1

The next test addresses ETV1 (Homo sapiens, UniProt P50549 1-477). Conditions: protein: recombinant; tags: N-terminal GST; dsDNA, one strand shown. The essentials: as §1

Data on eight sequences can be found in PMC7862700, “An all-to-all approach to the identification of sequence-specific readers for epigenetic DNA modifications on cytosine”.

Chain of CRX (O43186 whole entry): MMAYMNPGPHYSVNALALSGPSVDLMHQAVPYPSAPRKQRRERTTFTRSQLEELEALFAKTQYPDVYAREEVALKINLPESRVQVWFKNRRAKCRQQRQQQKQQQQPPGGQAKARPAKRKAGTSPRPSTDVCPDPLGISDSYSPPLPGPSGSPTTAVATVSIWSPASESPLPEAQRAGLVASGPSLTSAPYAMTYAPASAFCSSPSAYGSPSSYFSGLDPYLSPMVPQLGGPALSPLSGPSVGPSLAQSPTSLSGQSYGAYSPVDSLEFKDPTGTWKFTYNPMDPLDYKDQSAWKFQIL
Chain of ETV1 (P50549 whole entry): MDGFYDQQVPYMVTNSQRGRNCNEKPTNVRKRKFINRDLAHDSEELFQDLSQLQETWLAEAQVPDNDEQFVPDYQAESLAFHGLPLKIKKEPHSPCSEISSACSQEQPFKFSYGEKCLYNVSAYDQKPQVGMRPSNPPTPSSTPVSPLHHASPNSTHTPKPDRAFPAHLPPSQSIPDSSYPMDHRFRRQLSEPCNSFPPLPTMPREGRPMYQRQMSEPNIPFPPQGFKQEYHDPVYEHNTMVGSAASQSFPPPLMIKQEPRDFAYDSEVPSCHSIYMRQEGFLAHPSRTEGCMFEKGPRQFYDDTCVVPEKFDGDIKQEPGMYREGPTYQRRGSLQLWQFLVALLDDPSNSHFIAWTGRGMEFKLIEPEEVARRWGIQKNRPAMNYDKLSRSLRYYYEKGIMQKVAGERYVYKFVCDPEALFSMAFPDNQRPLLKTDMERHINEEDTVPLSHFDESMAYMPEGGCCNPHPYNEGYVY
Chain of ELF4 (Q99607 whole entry): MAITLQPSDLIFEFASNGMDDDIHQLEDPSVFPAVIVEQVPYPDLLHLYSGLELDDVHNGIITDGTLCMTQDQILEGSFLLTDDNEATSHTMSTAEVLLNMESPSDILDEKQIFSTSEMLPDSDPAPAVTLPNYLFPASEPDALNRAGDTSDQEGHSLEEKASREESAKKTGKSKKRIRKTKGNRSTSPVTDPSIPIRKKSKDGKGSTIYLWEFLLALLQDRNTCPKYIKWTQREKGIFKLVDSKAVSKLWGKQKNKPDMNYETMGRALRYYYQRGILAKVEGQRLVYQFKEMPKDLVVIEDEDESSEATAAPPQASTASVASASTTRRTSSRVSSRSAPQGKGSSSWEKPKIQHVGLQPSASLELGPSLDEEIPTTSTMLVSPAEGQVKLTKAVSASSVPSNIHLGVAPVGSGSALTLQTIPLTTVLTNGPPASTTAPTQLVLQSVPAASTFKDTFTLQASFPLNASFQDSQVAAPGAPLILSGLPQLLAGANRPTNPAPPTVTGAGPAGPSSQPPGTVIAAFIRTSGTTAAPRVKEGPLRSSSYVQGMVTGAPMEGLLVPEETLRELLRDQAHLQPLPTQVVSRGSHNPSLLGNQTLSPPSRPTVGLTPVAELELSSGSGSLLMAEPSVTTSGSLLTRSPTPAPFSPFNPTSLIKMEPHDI
Chain of ETV5 (P41161 whole entry): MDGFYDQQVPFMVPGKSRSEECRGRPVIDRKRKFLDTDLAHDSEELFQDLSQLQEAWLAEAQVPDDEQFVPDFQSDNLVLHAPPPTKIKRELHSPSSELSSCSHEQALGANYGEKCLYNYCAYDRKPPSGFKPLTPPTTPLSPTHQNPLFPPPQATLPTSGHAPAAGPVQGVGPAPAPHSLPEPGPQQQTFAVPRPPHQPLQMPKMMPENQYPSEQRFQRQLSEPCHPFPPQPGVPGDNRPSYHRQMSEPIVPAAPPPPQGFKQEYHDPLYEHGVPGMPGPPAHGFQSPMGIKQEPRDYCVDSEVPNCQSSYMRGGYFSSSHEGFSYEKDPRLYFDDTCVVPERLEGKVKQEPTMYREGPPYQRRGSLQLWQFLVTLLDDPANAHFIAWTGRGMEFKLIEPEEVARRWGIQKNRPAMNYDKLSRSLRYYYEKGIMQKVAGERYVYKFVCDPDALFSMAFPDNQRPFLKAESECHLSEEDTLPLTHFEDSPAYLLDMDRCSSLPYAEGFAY

With TATCCA, the binding signal is 1.29 fold enrichment (6-mer frequency, TF over GST control) with FEV; 1.27 fold enrichment (6-mer frequency, TF over GST control) with ETV5; 1.49 fold enrichment (6-mer frequency, TF over GST control) with HSF1; 1.4 fold enrichment (6-mer frequency, TF over GST control) in the test with SPIC; 1.29 fold enrichment (6-mer frequency, TF over GST control) in the test with ELF4; 1.33 fold enrichment (6-mer frequency, TF over GST control) with ELK4. The binding signal is 1.37 fold enrichment (6-mer frequency, TF over GST control) in the test with ETV2; 1.31 fold enrichment (6-mer frequency, TF over GST control) in the test with ELF3; 1.75 fold enrichment (6-mer frequency, TF over GST control) with CRX; 1.27 fold enrichment (6-mer frequency, TF over GST control) with ETV1.
As to GCTCTC, the binding signal is 1.47 fold enrichment (6-mer frequency, TF over GST control) in the test with FEV; 1.28 fold enrichment (6-mer frequency, TF over GST control) with ETV5; 1.42 fold enrichment (6-mer frequency, TF over GST control) with HSF1; 1.33 fold enrichment (6-mer frequency, TF over GST control) with SPIC; 1.45 fold enrichment (6-mer frequency, TF over GST control) with ELF4; 1.56 fold enrichment (6-mer frequency, TF over GST control) in the test with ELK4. The binding signal with ETV2 was 1.61 fold enrichment (6-mer frequency, TF over GST control); with ELF3, 1.35 fold enrichment (6-mer frequency, TF over GST control); with CRX, 1.24 fold enrichment (6-mer frequency, TF over GST control); in the test with ETV1 it was 1.57 fold enrichment (6-mer frequency, TF over GST control).
Take AAAGCA: the binding signal was 1.07 fold enrichment (6-mer frequency, TF over GST control) in the test with FEV; 1.06 fold enrichment (6-mer frequency, TF over GST control) with ETV5; 1.04 fold enrichment (6-mer frequency, TF over GST control) with HSF1; 1.01 fold enrichment (6-mer frequency, TF over GST control) in the test with SPIC; 1.09 fold enrichment (6-mer frequency, TF over GST control) with ELF4; 1.14 fold enrichment (6-mer frequency, TF over GST control) with ELK4. Besides, the binding signal is 1.11 fold enrichment (6-mer frequency, TF over GST control) with ETV2; 1.02 fold enrichment (6-mer frequency, TF over GST control) with ELF3; 1.06 fold enrichment (6-mer frequency, TF over GST control) in the test with CRX; 1.06 fold enrichment (6-mer frequency, TF over GST control) in the test with ETV1.
Turning to ACATGC, the binding signal with FEV was 1.3 fold enrichment (6-mer frequency, TF over GST control); with ETV5, 1.25 fold enrichment (6-mer frequency, TF over GST control); in the test with HSF1, 1.1 fold enrichment (6-mer frequency, TF over GST control); with SPIC, 1.27 fold enrichment (6-mer frequency, TF over GST control); in the test with ELF4, 1.26 fold enrichment (6-mer frequency, TF over GST control); with ELK4 it was 1.2 fold enrichment (6-mer frequency, TF over GST control). For the same sequence, the binding signal was 1.44 fold enrichment (6-mer frequency, TF over GST control) with ETV2; 1.28 fold enrichment (6-mer frequency, TF over GST control) with ELF3; 1.03 fold enrichment (6-mer frequency, TF over GST control) in the test with CRX; 1.3 fold enrichment (6-mer frequency, TF over GST control) with ETV1.
Regarding ACTAGC, the binding signal was 1.11 fold enrichment (6-mer frequency, TF over GST control) with FEV; 1.2 fold enrichment (6-mer frequency, TF over GST control) with ETV5; 1.32 fold enrichment (6-mer frequency, TF over GST control) with HSF1; 1.17 fold enrichment (6-mer frequency, TF over GST control) in the test with SPIC; 1.17 fold enrichment (6-mer frequency, TF over GST control) with ELF4; 1.24 fold enrichment (6-mer frequency, TF over GST control) with ELK4. Also, the binding signal is 1.3 fold enrichment (6-mer frequency, TF over GST control) in the test with ETV2; 1.01 fold enrichment (6-mer frequency, TF over GST control) in the test with ELF3; 1.11 fold enrichment (6-mer frequency, TF over GST control) with CRX; 1.19 fold enrichment (6-mer frequency, TF over GST control) in the test with ETV1.
Turning to TTCTTA, the binding signal with FEV was 1.32 fold enrichment (6-mer frequency, TF over GST control); with ETV5 it was 1.33 fold enrichment (6-mer frequency, TF over GST control); with HSF1, 1.85 fold enrichment (6-mer frequency, TF over GST control); in the test with SPIC it was 1.71 fold enrichment (6-mer frequency, TF over GST control); in the test with ELF4, 1.41 fold enrichment (6-mer frequency, TF over GST control); with ELK4, 1.5 fold enrichment (6-mer frequency, TF over GST control). In addition, the binding signal with ETV2 is 1.36 fold enrichment (6-mer frequency, TF over GST control); with ELF3, 1.47 fold enrichment (6-mer frequency, TF over GST control); with CRX, 2.21 fold enrichment (6-mer frequency, TF over GST control); with ETV1, 1.36 fold enrichment (6-mer frequency, TF over GST control).
For AAAGAC, the binding signal was 1.06 fold enrichment (6-mer frequency, TF over GST control) with FEV; 1.05 fold enrichment (6-mer frequency, TF over GST control) with ETV5; 1.11 fold enrichment (6-mer frequency, TF over GST control) with HSF1; 1.01 fold enrichment (6-mer frequency, TF over GST control) in the test with SPIC; 1.04 fold enrichment (6-mer frequency, TF over GST control) in the test with ELF4; 1.04 fold enrichment (6-mer frequency, TF over GST control) with ELK4. The binding signal is 1.03 fold enrichment (6-mer frequency, TF over GST control) in the test with ETV2; 1.01 fold enrichment (6-mer frequency, TF over GST control) with ELF3; 1.13 fold enrichment (6-mer frequency, TF over GST control) with CRX; 1.03 fold enrichment (6-mer frequency, TF over GST control) with ETV1.
On to GGCTTC, for which the binding signal with FEV is 1.77 fold enrichment (6-mer frequency, TF over GST control); in the test with ETV5, 1.69 fold enrichment (6-mer frequency, TF over GST control); in the test with HSF1 it was 1.45 fold enrichment (6-mer frequency, TF over GST control); with SPIC it was 1.6 fold enrichment (6-mer frequency, TF over GST control); in the test with ELF4 it was 1.55 fold enrichment (6-mer frequency, TF over GST control); with ELK4 it was 1.44 fold enrichment (6-mer frequency, TF over GST control). Moreover, the binding signal in the test with ETV2 was 1.76 fold enrichment (6-mer frequency, TF over GST control); in the test with ELF3 it was 1.64 fold enrichment (6-mer frequency, TF over GST control); with CRX it was 1.25 fold enrichment (6-mer frequency, TF over GST control); in the test with ETV1, 1.6 fold enrichment (6-mer frequency, TF over GST control).
